These results are taken from paper PMC12820563, “FoxP3 forms a head-to-head dimer in vivo and stabilizes its multimerization on adjacent microsatellites”.

Whole data set: some 16,000 sequences, median “rpm ratio (pull-down/input)” near 0.94, cut for the highest 2% near 1.7. This excerpt belongs to a sample that is enriched for the highest values.

This experiment has as its target T1, MBP-FoxP1dN (Mus musculus, UniProt P58462 326-579).
T1 sequence: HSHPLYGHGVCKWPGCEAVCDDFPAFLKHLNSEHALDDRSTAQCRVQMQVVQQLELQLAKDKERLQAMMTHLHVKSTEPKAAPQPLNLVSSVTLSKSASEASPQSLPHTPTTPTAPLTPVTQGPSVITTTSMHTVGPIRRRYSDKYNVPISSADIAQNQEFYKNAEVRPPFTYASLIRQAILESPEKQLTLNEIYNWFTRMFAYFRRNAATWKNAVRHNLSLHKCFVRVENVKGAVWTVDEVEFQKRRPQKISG
As to the kind of experiment: PD-seq (MBP pull-down with sequencing); 20 mM Tris-HCl pH 7.5, 100 mM NaCl, 1.5 mM MgCl2, 0.4 uM protein, 0.1 uM dsDNA library, 30 min, room temperature, amylose pull-down; high values mean tight binding. The settings on record: protein: recombinant; tags: His6-MBP; chain copies: 2; dsDNA, one strand shown. The procedure, abridged:
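The N-terminus-lacking fragment of mouse FoxP3 or FoxP1 carried a His6-MBP tag and was expressed in E. coli. At 0.4 µM it was incubated with 0.1 µM Klenow-filled degenerate double-stranded DNA library for 30 min at room temperature in Tris pH 7.5 buffer with NaCl and MgCl2, and complexes were caught on amylose resin, washed three times, released with proteinase K, PCR-barcoded and Illumina-sequenced. Binding is reads-per-million enrichment of pull-down over input with replicates pooled.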
With “GATGATTGTTCTCCCAGCTGATGAATTCTATTTATCGAGTAAACAAATTTTCCTAATCTTTCTGTTCAAGCGCCATCTAC”, the binding signal was 2.58 RPM ratio (pull-down/input). For the sequence “GATGATTGTTCTCCCAGCTGATGAATTATGTTGATCGAGTAAACAAATTTTCCTAATCTTTCTGTTCAAGCGCCATCTAC”, the binding signal was 2.81 RPM ratio (pull-down/input). On to “GATGATTGTTCTCCCAGCTGATGAATTTCTGTCCTCGAGTAAACAAATTTTCCTAATCTTTCTGTTCAAGCGCCATCTAC”, for which the binding signal was 0.915 RPM ratio (pull-down/input). “GATGATTGTTCTCCCAGCTGATGAATTACACGCGTCGAGTAAACAAATTTTCCTAATCTTTCTGTTCAAGCGCCATCTAC”: the binding signal was 1.18 RPM ratio (pull-down/input). As for “GATGATTGTTCTCCCAGCTGATGAATTGAAAATCTCGAGTAAACAAATTTTCCTAATCTTTCTGTTCAAGCGCCATCTAC”, the binding signal was 0.791 RPM ratio (pull-down/input). Under “GATGATTGTTCTCCCAGCTGATGAATTGGTTTGTTCGAGTAAACAAATTTTCCTAATCTTTCTGTTCAAGCGCCATCTAC” stands 1.13 RPM ratio (pull-down/input); under “GATGATTGTTCTCCCAGCTGATGAATTGTTGAATTCGAGTAAACAAATTTTCCTAATCTTTCTGTTCAAGCGCCATCTAC”, 1.15 RPM ratio (pull-down/input); under “GATGATTGTTCTCCCAGCTGATGAATTTGTAATGTCGAGTAAACAAATTTTCCTAATCTTTCTGTTCAAGCGCCATCTAC”, 1.26 RPM ratio (pull-down/input).

For “GATGATTGTTCTCCCAGCTGATGAATTGATGATGTCGAGTAAACAAATTTTCCTAATCTTTCTGTTCAAGCGCCATCTAC”, the binding signal is 1.39 RPM ratio (pull-down/input).

As for “GATGATTGTTCTCCCAGCTGATGAATTGTTTTGATCGAGTAAACAAATTTTCCTAATCTTTCTGTTCAAGCGCCATCTAC”, the binding signal is 2.01 RPM ratio (pull-down/input).

In the case of “GATGATTGTTCTCCCAGCTGATGAATTTTTTCTGTCGAGTAAACAAATTTTCCTAATCTTTCTGTTCAAGCGCCATCTAC”, the binding signal was 0.986 RPM ratio (pull-down/input). As for “GATGATTGTTCTCCCAGCTGATGAATTTTTCATCTCGAGTAAACAAATTTTCCTAATCTTTCTGTTCAAGCGCCATCTAC”, the binding signal is 0.937 RPM ratio (pull-down/input).

Turning to “GATGATTGTTCTCCCAGCTGATGAATTGCTTCGCTCGAGTAAACAAATTTTCCTAATCTTTCTGTTCAAGCGCCATCTAC”, the binding signal is 0.992 RPM ratio (pull-down/input). On to “GATGATTGTTCTCCCAGCTGATGAATTAGTAGTATCGAGTAAACAAATTTTCCTAATCTTTCTGTTCAAGCGCCATCTAC”, for which the binding signal was 1.2 RPM ratio (pull-down/input). As for “GATGATTGTTCTCCCAGCTGATGAATTGGTCGCGTCGAGTAAACAAATTTTCCTAATCTTTCTGTTCAAGCGCCATCTAC”, the figure is 1.03 RPM ratio (pull-down/input); as for “GATGATTGTTCTCCCAGCTGATGAATTTTTGTGGTCGAGTAAACAAATTTTCCTAATCTTTCTGTTCAAGCGCCATCTAC”, 1.23 RPM ratio (pull-down/input). As to “GATGATTGTTCTCCCAGCTGATGAATTAGGCGCGTCGAGTAAACAAATTTTCCTAATCTTTCTGTTCAAGCGCCATCTAC”, the binding signal is 1.03 RPM ratio (pull-down/input). As for “GATGATTGTTCTCCCAGCTGATGAATTCAGACGTTCGAGTAAACAAATTTTCCTAATCTTTCTGTTCAAGCGCCATCTAC”, the figure is 0.787 RPM ratio (pull-down/input); as for “GATGATTGTTCTCCCAGCTGATGAATTGTCAATATCGAGTAAACAAATTTTCCTAATCTTTCTGTTCAAGCGCCATCTAC”, 2.23 RPM ratio (pull-down/input).

Regarding “GATGATTGTTCTCCCAGCTGATGAATTGGTATTATCGAGTAAACAAATTTTCCTAATCTTTCTGTTCAAGCGCCATCTAC”, the binding signal is 1.9 RPM ratio (pull-down/input). Regarding “GATGATTGTTCTCCCAGCTGATGAATTTATGTCGTCGAGTAAACAAATTTTCCTAATCTTTCTGTTCAAGCGCCATCTAC”, the binding signal was 1.14 RPM ratio (pull-down/input).

As to “GATGATTGTTCTCCCAGCTGATGAATTCGTGTTGTCGAGTAAACAAATTTTCCTAATCTTTCTGTTCAAGCGCCATCTAC”, the binding signal was 2.52 RPM ratio (pull-down/input). As for “GATGATTGTTCTCCCAGCTGATGAATTTAACTATTCGAGTAAACAAATTTTCCTAATCTTTCTGTTCAAGCGCCATCTAC”, the figure is 0.876 RPM ratio (pull-down/input); as for “GATGATTGTTCTCCCAGCTGATGAATTACTCCAATCGAGTAAACAAATTTTCCTAATCTTTCTGTTCAAGCGCCATCTAC”, 1.1 RPM ratio (pull-down/input); as for “GATGATTGTTCTCCCAGCTGATGAATTTTTACCATCGAGTAAACAAATTTTCCTAATCTTTCTGTTCAAGCGCCATCTAC”, 1.01 RPM ratio (pull-down/input). In the case of “GATGATTGTTCTCCCAGCTGATGAATTGTTTTCATCGAGTAAACAAATTTTCCTAATCTTTCTGTTCAAGCGCCATCTAC”, the binding signal is 1.96 RPM ratio (pull-down/input). With “GATGATTGTTCTCCCAGCTGATGAATTGAATTGATCGAGTAAACAAATTTTCCTAATCTTTCTGTTCAAGCGCCATCTAC”, the binding signal was 0.941 RPM ratio (pull-down/input). As to “GATGATTGTTCTCCCAGCTGATGAATTATTGTTTTCGAGTAAACAAATTTTCCTAATCTTTCTGTTCAAGCGCCATCTAC”, the binding signal was 2.83 RPM ratio (pull-down/input). “GATGATTGTTCTCCCAGCTGATGAATTAGCATAGTCGAGTAAACAAATTTTCCTAATCTTTCTGTTCAAGCGCCATCTAC”: the binding signal was 0.88 RPM ratio (pull-down/input). On to “GATGATTGTTCTCCCAGCTGATGAATTACTGATGTCGAGTAAACAAATTTTCCTAATCTTTCTGTTCAAGCGCCATCTAC”, for which the binding signal was 1.37 RPM ratio (pull-down/input). “GATGATTGTTCTCCCAGCTGATGAATTATTTTTGTCGAGTAAACAAATTTTCCTAATCTTTCTGTTCAAGCGCCATCTAC”: the binding signal was 1.37 RPM ratio (pull-down/input). As to “GATGATTGTTCTCCCAGCTGATGAATTCAACACATCGAGTAAACAAATTTTCCTAATCTTTCTGTTCAAGCGCCATCTAC”, the binding signal is 1.3 RPM ratio (pull-down/input).

Consider “GATGATTGTTCTCCCAGCTGATGAATTAATTGAGTCGAGTAAACAAATTTTCCTAATCTTTCTGTTCAAGCGCCATCTAC”, for which the binding signal is 0.932 RPM ratio (pull-down/input).
